Results reported in PubChem BioAssay (NCATS).
Results filed as inconclusive are left out. Active and inactive are the calls of the source. Unless noted, the call rests on the fitted dose curve; in most records, active means well fitted curve in the direction sought with a large enough effect; inconclusive means small, poorly fitted or top-dose-only effect, or another doubt; inactive means no such curve, though single readings can be large; an effect the other way counts as inactive or inconclusive.

Key:
[1] = target: Lysosomal acid glucosylceramidase (Homo sapiens) (UniProt P04062); experiment: Glucocerebrosidase-p2 (AID 348; in the data active means potency below about 10 µM; further: potency means the concentration at half of the fitted maximal effect); settings: purified GBA, blue fluorogenic substrate, 40 min
Lysosomal acid glucosylceramidase (Homo sapiens), sequence (P04062 whole entry, looked up): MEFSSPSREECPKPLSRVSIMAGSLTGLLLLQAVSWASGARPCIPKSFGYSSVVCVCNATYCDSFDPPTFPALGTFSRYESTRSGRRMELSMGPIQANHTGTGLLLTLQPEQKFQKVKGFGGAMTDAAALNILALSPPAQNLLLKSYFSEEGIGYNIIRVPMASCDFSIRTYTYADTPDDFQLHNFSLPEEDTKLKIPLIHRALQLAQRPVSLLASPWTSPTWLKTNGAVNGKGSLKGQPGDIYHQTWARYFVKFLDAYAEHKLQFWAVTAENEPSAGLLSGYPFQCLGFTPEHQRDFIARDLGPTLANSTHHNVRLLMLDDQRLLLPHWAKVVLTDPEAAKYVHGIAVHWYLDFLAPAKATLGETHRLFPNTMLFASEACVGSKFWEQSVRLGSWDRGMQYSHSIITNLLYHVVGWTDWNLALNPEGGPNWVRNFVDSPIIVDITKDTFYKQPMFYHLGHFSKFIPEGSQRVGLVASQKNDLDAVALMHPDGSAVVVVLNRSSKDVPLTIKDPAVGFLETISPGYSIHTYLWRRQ
Method in brief: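 Compounds titrated from 0.6 nM upwards against 0.2 nM enzyme in pH 5.9 citric acid/KH2PO4, taurocholate, tween-20; blue fluorogenic substrate 80 uM, 40 min room temperature, stopped and read Ex 365/Em 440 for AC50.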

[2] = target: Cytochrome P450 1A2 (Homo sapiens) (UniProt P05177); experiment: p450-cyp1a2 (AID 410; calls by dose curve;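 further: -100% = full effect of reference inhibitor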); settings: recombinant CYP1A2, luciferin-ME demethylation, luminescence; series mostly up to 11.4 µM
Cytochrome P450 1A2 (Homo sapiens), sequence (P05177 whole entry, looked up): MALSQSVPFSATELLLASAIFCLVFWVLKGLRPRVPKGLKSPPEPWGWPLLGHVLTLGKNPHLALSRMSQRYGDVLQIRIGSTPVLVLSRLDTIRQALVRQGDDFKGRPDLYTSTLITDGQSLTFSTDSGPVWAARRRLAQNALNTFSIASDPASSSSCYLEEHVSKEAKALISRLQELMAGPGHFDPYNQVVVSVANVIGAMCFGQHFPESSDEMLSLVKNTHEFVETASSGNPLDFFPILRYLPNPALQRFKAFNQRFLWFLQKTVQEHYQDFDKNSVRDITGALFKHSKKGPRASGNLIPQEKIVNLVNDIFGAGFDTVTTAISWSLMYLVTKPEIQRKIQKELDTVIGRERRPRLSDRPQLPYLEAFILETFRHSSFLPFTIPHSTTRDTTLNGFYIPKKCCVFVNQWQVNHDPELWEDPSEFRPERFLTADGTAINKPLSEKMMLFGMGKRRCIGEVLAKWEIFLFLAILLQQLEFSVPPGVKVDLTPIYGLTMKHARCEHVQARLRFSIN
Method in brief: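 Luminescent readout of luciferin formed from Luciferin-ME by human CYP1A2; data normalized against complete inhibition by 57 uM furafylline. Enzyme 20nM, substrate 100uM at Km, 100mM KPO4 buffer, 60 min reaction at room temperature.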

[3] = Cell Viability - BJ (AID 421; calls by dose curve;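 further: potency means the concentration at half of the fitted maximal effect; cells exposed to compound for 40 hours at 37 °C before readout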); settings: BJ fibroblast viability, qHTS
Method in brief: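 Normal human BJ foreskin fibroblasts, 1500/well in complete medium, treated 40 hr at 37 °C. Cellular ATP by CellTiter-Glo luminescence; normalized to DMSO and 100 uM tamoxifen, AC50 from Hill fit.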

[4] = Cell Viability - Jurkat (AID 426;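 active means dose-dependent loss of cell ATP signal giving a full or clear fitted curve, ranked by lower potency value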; further: potency means the concentration at half of the fitted maximal effect); settings: qHTS
Method in brief: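 qHTS, 1536-well; Jurkat E6-1, 5000 cells/well, complete medium; cpd 40 hr, 37 °C; CellTiter-Glo 20 min RT; luminescence. AC50 by Hill fit.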

[5] = Cell Viability - Hek293 (AID 427;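 active means compounds whose dose-response curve shows a full or clear partial loss of cell viability, called from curve shape rather than a numeric limit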;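 further: potency means the concentration at half of the fitted maximal effect; cells exposed to compound for 40 hours at 37 °C before reading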); settings: qHTS
Method in brief: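 HEK293 cells in complete medium were exposed to compound for 40 hr at 37 °C, then cellular ATP was read by CellTiter-Glo luminescence. Data were normalized to DMSO (basal) and 100 uM tamoxifen (100% inhibition), and AC50 came from Hill fits.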

[6] = Cell Viability - HepG2 (AID 433; calls by dose curve;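 further: potency means the concentration at half of the fitted maximal effect; potency for ATP loss meaning cytotoxicity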); settings: qHTS
Method in brief: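 In this qHTS format, a 40 h, 37 °C compound incubation of HepG2 cells in complete medium precedes a 20 min CellTiter-Glo step at room temperature. Tamoxifen and doxorubicin serve as positive controls; Hill-equation fits yield AC50.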

[7] = Cell Viability - MRC5 (AID 434; calls by dose curve;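 further: potency means the concentration at half of the fitted maximal effect; potency reflects cytotoxicity seen as loss of intracellular ATP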); settings: MRC5 lung fibroblast viability, qHTS
Method in brief: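 qHTS cytotoxicity in human lung fibroblast MRC5 cells; 40 hr treatment, 37 °C; cellular ATP by luciferase luminescence; DMSO = 0%, 100 uM tamoxifen = 100% inhibition; Hill-fit AC50.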

[8] = Cell Viability - SK-N-SH (AID 435; calls by dose curve;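 further: potency means the concentration at half of the fitted maximal effect; compound exposure lasted 40 h at 37 °C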); settings: SK-N-SH neuroblastoma cell viability qHTS
Method in brief: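 Human neuroblastoma line, 40 h exposure at 37 °C, ATP quantified via luciferase luminescence; DMSO and 100 uM tamoxifen define 0 and 100% inhibition for AC50 fitting.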

[9] = NFAT Signaling Pathway (AID 444; active means well fitted curve in either direction with a large enough effect, not every such curve was filed as active;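 further: carbachol stimulus at about its EC50 of 1 µM final; on the % scale 0 is the no-effect control and ±100 the full control effect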); settings: Jurkat NFAT-bla M1, carbachol, beta-lactamase ratio, 5 h; at 7.69 µM (top of the series) unless noted
Method in brief: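 Read-out: CCF4 FRET ratio (460 nm/530 nm) after 1 h RT dye loading, used for %activity and AC50 from titration series. Cells: Jurkat NFAT-β-lactamase/M1 line, treated with compound plus 1 uM carbachol for 5 h, 37 °C.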

[10] = Stat Signaling Pathway (AID 446; active means well fitted curve in either direction with a large enough effect, not every such curve was filed as active;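 further: ME-180 cervical cancer cells given 40 pM IL-6 alongside compound; SIE-controlled beta-lactamase reporter measured as 460/530 nm FRET emission ratio; on the % scale 0 is the no-effect control and ±100 the full control effect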); settings: ME-180 SIE beta-lactamase reporter, IL-6 stimulated, 5 h; at 7.69 µM (top of the series) unless noted
Method in brief: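 ME-180 cells carrying a SIE-driven beta-lactamase reporter are stimulated with 40 pM IL-6 for 5 h at 37C in the presence of compound. The 460/530 nm FRET substrate ratio is read after 2.5 h at RT. Data are normalised to 300 pM IL-6 and to 125 nM JAK inhibitor controls.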

[11] = target: Glucocorticoid receptor (Homo sapiens) (UniProt P04150); experiment: GR-GFP Redistribution (AID 450;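 active means compounds whose dose series gives a full or clear partial fitted curve of increased nuclear translocation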; further: potency means the concentration at half of the fitted maximal effect); settings: U2OS GR-GFP nuclear translocation, laser cytometry, 2 h
Glucocorticoid receptor (Homo sapiens), sequence (P04150 whole entry, looked up, the tested form may be a part): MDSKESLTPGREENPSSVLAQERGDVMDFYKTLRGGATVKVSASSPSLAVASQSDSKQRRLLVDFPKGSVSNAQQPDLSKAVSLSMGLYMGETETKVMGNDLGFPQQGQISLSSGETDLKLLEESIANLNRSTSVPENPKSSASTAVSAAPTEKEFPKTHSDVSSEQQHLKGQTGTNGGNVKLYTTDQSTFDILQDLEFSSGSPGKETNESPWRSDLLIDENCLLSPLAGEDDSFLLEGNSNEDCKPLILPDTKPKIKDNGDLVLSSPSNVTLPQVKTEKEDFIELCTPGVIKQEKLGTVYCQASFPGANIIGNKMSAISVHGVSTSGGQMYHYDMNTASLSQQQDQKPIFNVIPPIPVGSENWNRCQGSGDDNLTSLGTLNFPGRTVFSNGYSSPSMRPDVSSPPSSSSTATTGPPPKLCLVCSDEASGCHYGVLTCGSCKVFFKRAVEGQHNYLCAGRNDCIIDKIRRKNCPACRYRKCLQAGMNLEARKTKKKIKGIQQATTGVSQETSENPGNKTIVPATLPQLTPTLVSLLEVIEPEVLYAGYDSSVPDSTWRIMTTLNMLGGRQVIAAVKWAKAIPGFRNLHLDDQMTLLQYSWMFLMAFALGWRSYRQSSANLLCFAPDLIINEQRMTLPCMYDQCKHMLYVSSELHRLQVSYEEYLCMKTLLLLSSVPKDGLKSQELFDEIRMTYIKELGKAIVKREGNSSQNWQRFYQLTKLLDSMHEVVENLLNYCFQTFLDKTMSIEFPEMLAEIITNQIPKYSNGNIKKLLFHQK

[12] = target: Glucocorticoid receptor (Homo sapiens) (UniProt P04150); experiment: GR-EFC Redistribution (AID 451; calls by dose curve; further: potency means the concentration at half of the fitted maximal effect); settings: CHO-K1 GR-EFC translocation, beta-gal luminescence, 2 h
Method in brief: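 Translocation of GR-ED fusion to nuclear EA restores b-gal, read by luminescence after 1 h room-temperature detection. Engineered CHO-K1 biosensor cells, 1,000/well, exposed 2 h at 37 C to titrations up to 46 uM final.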

[13] = target: Mitogen-activated protein kinase 10 (Mus musculus) (UniProt Q61831); experiment: JNK3 AlphaScreen Assay (AID 530; active means well fitted curve in either direction with a large enough effect, not every such curve was filed as active;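 further: kinase came from lysate of stimulated human HepG2 cells; signal reports phosphorylation of biotinylated GST-cJun 1-79 at Ser73 with 10 µM ATP; on the % scale 0 is the no-effect control and ±100 the full control effect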); settings: JNK3 lysate, c-Jun phosphorylation; series mostly up to 11.4 µM
Method in brief: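 Compound titrations were preincubated 15 minutes at room temperature with substrate, antibody and pre-activated JNK3-containing HepG2 lysate. Reactions were started with 10 uM ATP and stopped with EDTA-containing bead buffer for AlphaScreen detection.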

[14] = Cell Viability - N2a (AID 540); settings: N2a mouse neuroblastoma cell viability; activity change, negative = cytotoxicity: at 92.2 µM (top of the series);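 further: plate controls were DMSO alone for no effect and tamoxifen control for full effect; nearly all actives have a fitted effect of over 45% in size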
Method in brief: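 Luminescent ATP signal (CellTiter-Glo, 20 min at room temperature) served as the viability read-out after N2a cells were treated with compounds for 40 hours at 37 °C. Concentration-response data were fitted to the Hill equation for AC50.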

[15] = Cell Viability - NIH 3T3 (AID 541); settings: NIH 3T3 cell viability, qHTS; activity change, negative = cytotoxicity: at 92.2 µM (top of the series);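 further: plate controls were DMSO alone for no effect and tamoxifen positive control for full effect; nearly all actives have a fitted effect of over 25% in size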
Method in brief: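 Luminescent ATP signal (CellTiter-Glo) served as the viability read-out after NIH 3T3 cells were exposed to compounds over a concentration range for 40 hr at 37 °C. Hill-equation modelling of concentration-response data gave AC50.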

[16] = Cell Viability - HUV-EC-C (AID 542); settings: HUV-EC-C endothelial cell viability, qHTS; series mostly up to 92.2 µM; further: on the % scale 0 is the no-effect control and ±100 the full control effect; nearly all actives have a fitted effect of over 35% in size
Method in brief: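 qHTS cytotoxicity: HUV-EC-C, 1000 cells/well, 5 hr settle, compound 40 hr 37 °C, CellTiter-Glo, luminescence. AC50 via Hill equation.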

[17] = Cell Viability - H-4-II-E (AID 543); settings: H-4-II-E rat hepatoma viability; series mostly up to 92.2 µM; further: on the % scale 0 is the no-effect control and ±100 the full control effect; nearly all actives have a fitted effect of over 35% in size
Method in brief: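 Luminescent ATP signal (CellTiter-Glo) served as the viability read-out, with cytotoxicity seen as a concentration-dependent ATP drop. Cells were treated for 40 hours in complete medium. AC50 values derive from Hill-equation modelling.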

[18] = Cell Viability - SH-SY5Y (AID 544); settings: SH-SY5Y neuroblastoma cell viability; viability change, negative = cytotoxic: at 92.2 µM (top of the series); further: nearly all actives have a fitted effect of over 55% in size
Method in brief: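 Luminescent ATP read-out (CellTiter-Glo) measures loss of viable SH-SY5Y neuroblastoma cells after 40 hr compound exposure at 37 °C. AC50 values derive from standard Hill modelling of qHTS concentration-response data.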

[19] = Cell Viability - Renal Proximal Tubule (AID 545); settings: renal proximal tubule cells viability, primary cells of rat origin; activity change, negative = cytotoxicity: at 91.7 µM (top of the series); further: nearly all actives have a fitted effect of over 40% in size
Method in brief: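 In this qHTS format, normal rat kidney-derived proximal tubule cells in complete culture medium receive compound titrations, then sit 40 hours at 37 °C before luciferase-based ATP quantitation; potency is reported as AC50 from concentration-response curves.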

[20] = Cell Viability - Mesenchymal (AID 546); settings: mesenchymal cells viability, qHTS; activity change, negative = cytotoxicity: at 91.7 µM (top of the series);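 further: cells exposed to compound for 40 hours before reading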
Method in brief: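 AC50 values reflect the drop in intracellular ATP in a human kidney mesenchymal line derived from normal glomeruli. Treatment lasts 40 hr at 37 °C in complete medium, and the signal comes from CellTiter-Glo luminescence.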

[21] = target: 3',5'-cyclic-AMP phosphodiesterase 4B (Homo sapiens) (UniProt Q07343); experiment: qHTS Assay for Inhibitors of PDE-IV (AID 607; active means well fitted activation curve with a large enough effect in the main read-out, with a control signal flat, not every such curve was filed as active; further: % of control where 0% means no effect); settings: HEK293 ACTOne CNG channel cells, membrane potential fluorescence; series mostly up to 22.9 µM
3',5'-cyclic-AMP phosphodiesterase 4B (Homo sapiens), sequence (Q07343 whole entry, looked up): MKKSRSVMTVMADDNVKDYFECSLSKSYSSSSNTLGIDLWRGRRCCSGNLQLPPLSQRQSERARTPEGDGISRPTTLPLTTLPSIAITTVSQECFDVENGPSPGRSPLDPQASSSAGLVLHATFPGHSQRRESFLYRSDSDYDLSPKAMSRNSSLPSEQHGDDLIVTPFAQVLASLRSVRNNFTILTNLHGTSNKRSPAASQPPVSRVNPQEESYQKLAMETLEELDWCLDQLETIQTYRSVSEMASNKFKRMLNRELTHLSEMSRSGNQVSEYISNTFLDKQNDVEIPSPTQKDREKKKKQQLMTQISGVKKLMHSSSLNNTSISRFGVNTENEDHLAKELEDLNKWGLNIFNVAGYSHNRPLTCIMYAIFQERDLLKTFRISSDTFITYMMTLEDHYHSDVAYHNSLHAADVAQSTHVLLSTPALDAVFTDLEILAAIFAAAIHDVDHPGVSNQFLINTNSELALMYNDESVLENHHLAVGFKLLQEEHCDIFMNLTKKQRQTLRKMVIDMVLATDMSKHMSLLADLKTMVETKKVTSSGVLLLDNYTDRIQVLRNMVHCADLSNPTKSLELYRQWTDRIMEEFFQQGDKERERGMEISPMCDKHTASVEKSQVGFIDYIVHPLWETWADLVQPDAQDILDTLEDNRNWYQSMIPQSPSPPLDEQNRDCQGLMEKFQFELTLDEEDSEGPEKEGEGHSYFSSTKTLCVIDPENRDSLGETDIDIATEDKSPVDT
Method in brief: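 HEK293 ACTOne cells with CNG channel (1000/well), endogenous PDE4; membrane potential dye, compounds up to 22.9 uM final. Fluorescence Ex 535/Em 590; RO 20-1724 (100 uM final) as reference.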

[22] = Cellular Toxicity (caspase-3) HepG2 (AID 654); settings: HepG2 caspase-3 activation, luminescence; series mostly up to 92.2 µM;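 further: cells exposed to compound for 16 hours before reading; 0% = DMSO alone and 100% = caspase signal from 100 µM tamoxifen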
Method in brief: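 Cells plated 5 hr at 37 °C, compound added, incubated 16 hr at 37 °C. Caspase-Glo 3/7 reagent followed, 20 min at room temperature, then luminescence read. Activation scored as signal increase; AC50 from Hill fit.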

[23] = Cellular Toxicity (caspase-3) Jurkat (AID 655); settings: Jurkat caspase-3 activation, luminescence; caspase-3 activation: at 92.2 µM (top of the series), DMSO = 0%, tamoxifen = 100%;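 further: cells exposed to compound for 16 h at 37 °C before reading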
Method in brief: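 qHTS in human Jurkat T-cell leukemia line: 16 hr compound treatment at 37 °C, caspase-3/7 activity measured by Caspase-Glo luminescence. AC50 derived from Hill equation.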

[24] = Cellular Toxicity (caspase-3) HUV-EC-C (AID 656); settings: HUV-EC-C cells, caspase-3 activation (apoptosis); series mostly up to 92.2 µM;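 further: cells exposed to compound for 16 h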
Method in brief: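 Concentration-dependent caspase 3/7 induction was assessed in HUV-EC-C cells exposed for 16 hours. Data scaled between DMSO and tamoxifen (100 uM) controls.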

[25] = Cellular Toxicity (caspase-3) SHSY5Y (AID 657); settings: SH-SY5Y caspase-3 activation; series mostly up to 91.7 µM;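 further: cells exposed to compound for 16 hours at 37 °C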
Method in brief: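 Readout: caspase-cleaved peptide-aminoluciferin substrate driving luciferase light in SH-SY5Y neuroblastoma cells after 16 h treatment. Response normalized to DMSO and 10 uM staurosporine controls.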

[26] = Cellular Toxicity (caspase-3) BJ (AID 658); settings: BJ fibroblasts, luminescence; Potency: caspase-3 activation; series mostly up to 91.7 µM;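 further: 0% = DMSO basal and 100% = 10 µM staurosporine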
Method in brief: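 Readout: Caspase-Glo 3/7 luminescence increase in BJ cells after 16 hr treatment at 37 °C. Staurosporine and tamoxifen served as positive controls; AC50 values came from Hill modelling of data normalized to DMSO and 10 uM staurosporine.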

CC(CCC(=O)O)(c1ccc(O)cc1)c1ccc(O)cc1
inactive: Potency [1] > 11.4 µM | Potency [2] | Potency [3] > 92 µM | Potency [4] > 92 µM | Potency [5] > 92 µM | Potency [6] > 92 µM | Potency [7] > 92 µM | Potency [8] > 92 µM | activity change, negative = inhibition [9] 6.62% | activity, negative = inhibition [10] -4.62% | Potency [11] > 46 µM | Potency [12] > 9.22 µM | Potency [13] | activity change, negative = cytotoxicity [14] 8.91% | activity change, negative = cytotoxicity [15] -7.14% | Potency [16] | Potency [17] | Potency [18] | Potency [19] | Potency [20] | Potency [21] | Potency [22] | Potency [23] | Potency [24] | Potency [25] | Potency [26]
